Laboratory results reported in PubChem BioAssay AID1159580 (chemical genetic matrix, 2015).
Out of some 5,500 compounds screened, about 2,000 (36%) were called active. About 18% were inconclusive and are not listed. No stated cut-off is given here; in the data, active means normalized growth mostly below about 0.91 (no sharp cut-off); inconclusive means no clear call, values can overlap the other calls; inactive means mostly above about 0.92. The list shows a part of the results.

Experiment: chemical genetic growth profiling, strain panel (AID 1159580);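 further: tested at 20 µM; growth read once vehicle control cultures reached saturation at 30 °C; 1 = growth at the plate median or of vehicle wells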
Conditions: growth OD
[1] = S. cerevisiae deletion strains, locus YAR019C, strain CDC15, stronger effect = lower value
[2] = S. cerevisiae deletion strains, locus YBL105C, strain PKC1, stronger effect = lower value
[3] = S. cerevisiae deletion strains, locus YBR135W, strain CKS1, stronger effect = lower value
[4] = S. cerevisiae deletion strains, locus YBR136W, strain MEC1, stronger effect = lower value
[5] = S. cerevisiae deletion strains, locus YBR160W, strain CDC28, stronger effect = lower value
[6] = S. cerevisiae deletion strains, locus YDL017W, strain CDC7, stronger effect = lower value
[7] = S. cerevisiae deletion strains, locus YDL028C, strain MPS1, stronger effect = lower value
[8] = S. cerevisiae deletion strains, locus YDL101C, strain DUN1, stronger effect = lower value
[9] = S. cerevisiae deletion strains, locus YDL108W, strain KIN28, stronger effect = lower value
[10] = S. cerevisiae deletion strains, locus YDL132W, strain cdc53, stronger effect = lower value
[11] = S. cerevisiae deletion strains, locus YDL214C, strain PRR2, stronger effect = lower value
[12] = S. cerevisiae deletion strains, locus YDR052C, strain DBF4, stronger effect = lower value
[13] = S. cerevisiae deletion strains, locus YDR054C, strain cdc34, stronger effect = lower value
[14] = S. cerevisiae deletion strains, locus YDR226W, strain ADK1, stronger effect = lower value
[15] = S. cerevisiae deletion strains, locus YDR477W, strain SNF1, stronger effect = lower value
[16] = S. cerevisiae deletion strains, locus YER123W, strain YCK3, stronger effect = lower value
[17] = S. cerevisiae deletion strains, locus YER133W, strain GLC7, stronger effect = lower value
[18] = S. cerevisiae deletion strains, locus YFL009W, strain cdc4, stronger effect = lower value
[19] = S. cerevisiae deletion strains, locus YFL029C, strain CAK1, stronger effect = lower value
[20] = S. cerevisiae deletion strains, locus YFR003C, strain YPI1, stronger effect = lower value
[21] = S. cerevisiae deletion strains, locus YFR019W, strain FAB1, stronger effect = lower value
[22] = S. cerevisiae deletion strains, locus YFR028C, strain CDC14, stronger effect = lower value
[23] = S. cerevisiae deletion strains, locus YGR040W, strain KSS1, stronger effect = lower value
[24] = S. cerevisiae deletion strains, locus YGR052W, strain FMP48, stronger effect = lower value
[25] = S. cerevisiae deletion strains, locus YGR092W, strain DBF2, stronger effect = lower value
[26] = S. cerevisiae deletion strains, locus YHR030C, strain SLT2, stronger effect = lower value
[27] = S. cerevisiae deletion strains, locus YHR079C, strain IRE1, stronger effect = lower value
[28] = S. cerevisiae deletion strains, locus YHR082C, strain KSP1, stronger effect = lower value
[29] = S. cerevisiae deletion strains, locus YHR205W, strain SCH9, stronger effect = lower value
[30] = S. cerevisiae deletion strains, locus YIL147C, strain SLN1, stronger effect = lower value
[31] = S. cerevisiae deletion strains, locus YJL095W, strain BCK1, stronger effect = lower value
[32] = S. cerevisiae deletion strains, locus YJL128C, strain PBS2, stronger effect = lower value
[33] = S. cerevisiae deletion strains, locus YJL157C, strain FAR1, stronger effect = lower value
[34] = S. cerevisiae deletion strains, locus YJR016C, strain ILV3, stronger effect = lower value
[35] = S. cerevisiae deletion strains, locus YJR066W, strain TOR1 (second series), stronger effect = lower value
[36] = S. cerevisiae deletion strains, locus YJR066W, strain TOR1, stronger effect = lower value
[37] = S. cerevisiae deletion strains, locus YKL048C, strain ELM1, stronger effect = lower value
[38] = S. cerevisiae deletion strains, locus YKL067W, strain YNK1, stronger effect = lower value
[39] = S. cerevisiae deletion strains, locus YKL101W, strain HSL1, stronger effect = lower value
[40] = S. cerevisiae deletion strains, locus YKL193C, strain SDS22, stronger effect = lower value
[41] = S. cerevisiae deletion strains, locus YKL203C, strain TOR2, stronger effect = lower value
[42] = S. cerevisiae deletion strains, locus YLR113W, strain HOG1, stronger effect = lower value
[43] = S. cerevisiae deletion strains, locus YLR133W, strain CKI1, stronger effect = lower value
[44] = S. cerevisiae deletion strains, locus YLR403W, strain SFP1, stronger effect = lower value
[45] = S. cerevisiae deletion strains, locus YML070W, strain DAK1, stronger effect = lower value
[46] = S. cerevisiae deletion strains, locus YMR001C, strain CDC5, stronger effect = lower value
[47] = S. cerevisiae deletion strains, locus YMR205C, strain PFK2 (second series), stronger effect = lower value
[48] = S. cerevisiae deletion strains, locus YMR277W, strain FCP1, stronger effect = lower value
[49] = S. cerevisiae deletion strains, locus YNL006W, strain LST8, stronger effect = lower value
[50] = S. cerevisiae deletion strains, locus YNL020C, strain ARK1, stronger effect = lower value
[51] = S. cerevisiae deletion strains, locus YNL161W, strain CBK1, stronger effect = lower value
[52] = S. cerevisiae deletion strains, locus YNL183C, strain NPR1, stronger effect = lower value
[53] = S. cerevisiae deletion strains, locus YNL207W, strain RIO2, stronger effect = lower value
[54] = S. cerevisiae deletion strains, locus YNL222W, strain SSU72, stronger effect = lower value
[55] = S. cerevisiae deletion strains, locus YNL307C, strain MCK1 (second series), stronger effect = lower value
[56] = S. cerevisiae deletion strains, locus YOL078W, strain AVO1, stronger effect = lower value
[57] = S. cerevisiae deletion strains, locus YOL136C, strain PFK27, stronger effect = lower value
[58] = S. cerevisiae deletion strains, locus YOR061W, strain CKA2, stronger effect = lower value
[59] = S. cerevisiae deletion strains, locus YOR119C, strain RIO1, stronger effect = lower value
[60] = S. cerevisiae deletion strains, locus YOR231W, strain MKK1, stronger effect = lower value
[61] = S. cerevisiae deletion strains, locus YOR329C, strain SCD5, stronger effect = lower value
[62] = S. cerevisiae deletion strains, locus YPL031C, strain PHO85, stronger effect = lower value
[63] = S. cerevisiae deletion strains, locus YPL153C, strain RAD53, stronger effect = lower value
[64] = S. cerevisiae deletion strains, locus YPL204W, strain HRR25, stronger effect = lower value
[65] = S. cerevisiae deletion strains, locus YPL209C, strain IPL1, stronger effect = lower value
[66] = S. cerevisiae deletion strains, locus YPL256C, strain CLN2, stronger effect = lower value
[67] = S. cerevisiae deletion strains, locus YPR025C, strain CCL1, stronger effect = lower value
[68] = S. cerevisiae deletion strains, locus YPR106W, strain ISR1, stronger effect = lower value
[69] = S. cerevisiae deletion strains, locus YPR111W, strain DBF20, stronger effect = lower value
[70] = S. cerevisiae deletion strains, strain NNK1, stronger effect = lower value
[71] = S. cerevisiae deletion strains, strain TSCII, stronger effect = lower value

Measured: normalized growth

O=[N+]([O-])c1cccc(C2CC(c3ccccc3)=Nc3ccccc3S2)c1 (stereo not drawn)
inactive: [1] 0.947 | [2] 0.953 | [3] 0.959 | [4] 0.974 | [5] 0.966 | [6] 0.97 | [7] 0.965 | [8] 0.95 | [9] 0.975 | [10] 0.952 | [11] 0.962 | [12] 0.973 | [13] 0.946 | [14] 0.953 | [15] 0.962 | [16] 1 | [17] 0.96 | [18] 0.959 | [19] 0.939 | [20] 0.973 | [21] 0.996 | [22] 0.948 | [23] 0.955 | [24] 1.06 | [25] 0.969 | [26] 0.976 | [27] 0.975 | [28] 0.997 | [29] 0.934 | [30] 0.969 | [31] 0.982 | [32] 0.93 | [33] 0.969 | [34] 0.954 | [35] 0.934 | [36] 0.974 | [37] 0.971 | [38] 0.968 | [39] 0.965 | [40] 0.954 | [41] 1.01 | [42] 0.927 | [43] 0.977 | [44] 0.95 | [45] 0.975 | [46] 0.946 | [47] 0.967 | [48] 0.952 | [49] 0.97 | [50] 0.963 | [51] 0.957 | [52] 0.985 | [53] 0.964 | [54] 0.958 | [55] 0.98 | [56] 0.952 | [57] 0.996 | [58] 0.949 | [59] 0.975 | [60] 0.983 | [61] 0.95 | [62] 0.961 | [63] 0.964 | [64] 0.979 | [65] 0.957 | [66] 0.939 | [67] 0.954 | [68] 0.967 | [69] 0.968 | [70] 0.963 | [71] 0.946

CC(C)(C)c1cc(C(=O)Nc2ccc3c(c2)OCO3)n(Cc2ccc(F)cc2)n1
inactive: [1] 0.987 | [2] 0.968 | [3] 0.979 | [4] 0.99 | [5] 0.98 | [6] 0.989 | [7] 0.991 | [8] 0.997 | [9] 0.986 | [10] 0.972 | [11] 0.908 | [12] 0.988 | [13] 0.993 | [14] 0.983 | [15] 0.938 | [16] 0.906 | [17] 0.955 | [18] 0.994 | [19] 0.98 | [20] 0.991 | [21] 0.938 | [22] 0.978 | [23] 0.916 | [24] 0.997 | [25] 0.902 | [26] 0.878 | [27] 0.926 | [28] 0.984 | [29] 0.86 | [30] 0.99 | [31] 0.877 | [32] 0.977 | [33] 0.909 | [34] 0.981 | [35] 0.889 | [36] 0.999 | [37] 0.931 | [38] 0.94 | [39] 0.891 | [40] 0.987 | [41] 0.994 | [43] 0.918 | [44] 0.906 | [45] 0.895 | [46] 0.982 | [47] 0.926 | [48] 0.971 | [49] 0.987 | [50] 0.889 | [51] 0.969 | [52] 0.928 | [53] 0.986 | [54] 0.983 | [55] 0.9 | [56] 0.981 | [57] 0.892 | [58] 0.874 | [59] 0.992 | [60] 0.876 | [61] 0.96 | [62] 0.934 | [63] 0.923 | [64] 0.909 | [65] 0.968 | [66] 0.887 | [67] 0.995 | [68] 0.964 | [69] 0.936 | [70] 0.974 | [71] 0.986
active: [42] 0.858

Cc1cc(C)c(Cn2nc(C(C)(C)C)cc2C(=O)Nc2cccc(C(F)(F)F)c2)c(C)c1
inactive: S. cerevisiae deletion strains, locus YAL013W, strain DEP1, stronger effect = lower value 0.991 | S. cerevisiae deletion strains, locus YBR229C, strain ROT2, stronger effect = lower value 1.06 | S. cerevisiae deletion strains, locus YCL061C, strain MRC1, stronger effect = lower value 0.99 | [8] 0.999 | S. cerevisiae deletion strains, locus YDR150W, strain NUM1, stronger effect = lower value 1.16 | S. cerevisiae deletion strains, locus YEL061C, strain CIN8, stronger effect = lower value 0.986 | S. cerevisiae deletion strains, locus YGR078C, strain PAC10, stronger effect = lower value 0.998 | [26] 1.1 | S. cerevisiae deletion strains, locus YHR087W, strain rtc3, stronger effect = lower value 0.999 | S. cerevisiae deletion strains, locus YJR043C, strain POL32, stronger effect = lower value 0.927 | S. cerevisiae deletion strains, locus YLR039C, strain RIC1, stronger effect = lower value 1.02 | S. cerevisiae deletion strains, locus YLR058C, strain SHM2 (second series), stronger effect = lower value 1 | S. cerevisiae deletion strains, locus YLR085C, strain ARP6, stronger effect = lower value 1.01 | S. cerevisiae deletion strains, locus YLR262C, strain YPT6, stronger effect = lower value 1.02 | S. cerevisiae deletion strains, locus YML094W, strain GIM5, stronger effect = lower value 1 | S. cerevisiae deletion strains, locus YMR219W, strain ESC1, stronger effect = lower value 0.998 | S. cerevisiae deletion strains, locus YMR263W, strain SAP30, stronger effect = lower value 0.988 | S. cerevisiae deletion strains, locus YNL153C, strain GIM3, stronger effect = lower value 1 | S. cerevisiae deletion strains, locus YNL298W, strain CLA4 (second series), stronger effect = lower value 1.02 | S. cerevisiae deletion strains, locus YNL322C, strain KRE1, stronger effect = lower value 0.992 | S. cerevisiae deletion strains, locus YNR030W, strain Alg12, stronger effect = lower value 0.994 | S. cerevisiae deletion strains, locus YOL006C, strain TOP1, stronger effect = lower value 1.06 | S. cerevisiae deletion strains, locus YPL055C, strain LGE1, stronger effect = lower value 1.05 | S. cerevisiae deletion strains, locus YPL241C, strain CIN2, stronger effect = lower value 0.995 | S. cerevisiae deletion strains, locus YPR135W, strain CTF4, stronger effect = lower value 1.07 | S. cerevisiae strains, strain wild type, stronger effect = lower value 1
